These results are taken from PubChem BioAssay (NCATS).

Records with an inconclusive call do not appear. Activity calls are given as the source filed them. The call rests on the fitted dose curve; in most records, active means well fitted inhibition curve with a large enough effect; inconclusive means small, poorly fitted or top-dose-only effect; inactive means flat fitted curve, though single readings scatter.

Common to all, as to test: qHTS profiling for inhibitors of Plasmodium falciparum proliferation (AID 504749); further: nearly all actives have a fitted effect of over 60% in size
Common to all, as to conditions: P. falciparum in erythrocytes, SYBR Green DNA, 72 h; series mostly up to 28.7 µM
Background: In qHTS, concentration-response curves come from the screen itself.

For one assay, the system named is CP237. In outline: (§1)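 In a 72 h erythrocytic culture (37 C, humidified, 5% CO2) at 2.5% hematocrit and 0.3% starting parasitemia, compounds were tested; SYBR Green I in detergent lysis buffer stained parasite DNA overnight.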
The next assay relates to CP238. In outline:
as §1

A further assay relates to CP247. The essentials:
as §1

A further assay concerns CP250. The essentials: as §1
The subject of a further assay is CP252. In outline: as §1
In another assay the test system is CP256. In outline: as §1
The test system of the next assay is CP260. In outline: as §1
The next assay relates to CP262. The essentials:
as §1

The next assay relates to CP265. The essentials: as §1
The next assay deals with CP266. The essentials: as §1
A further assay concerns CP268. The essentials: as §1
Another assay relates to CP269. In outline: as §1
In the next assay the test system is CP286. The essentials:
as §1

The next assay has as its system CP291. The essentials:
as §1

A further assay relates to CP297. In outline:
as §1

A further assay relates to CP305. In outline:
as §1

The test system of a further assay is CP315. The essentials:
as §1

The subject of another assay is CP325. In outline: as §1
The next assay concerns CP329. In outline:
as §1

The next assay relates to CP335. The essentials:
as §1
Potency means the concentration at half of the fitted maximal effect.

Consider `Cc1c(OCC(F)(F)F)ccnc1CS(=O)c1nc2ccccc2[nH]1` (centres undefined), for which the Potency entry with CP237, with CP238, in the assay with CP247, in the assay with CP250, in the assay with CP252 and in the assay with CP256 was “inactive” in each case. The Potency result in the assay on CP260, in the assay on CP262, in the assay on CP265, in the assay on CP266, with CP268 and with CP269 was “inactive” each time. Moreover, the Potency entry with CP286, in the assay with CP291, in the assay with CP297, in the assay with CP305, with CP315 and in the assay with CP325 was “inactive” throughout. The Potency entry in the assay with CP329 and with CP335 was “inactive” throughout.
Turning to `O=C(O)c1cc(=O)c2c(OCC(O)COc3cccc4oc(C(=O)O)cc(=O)c34)cccc2o1`, the Potency result in the assay on CP237, in the assay with CP238, in the assay on CP247, with CP250, in the assay with CP252 and in the assay with CP256 was “inactive” throughout. The Potency result with CP260, in the assay on CP262, in the assay on CP265, in the assay with CP266, in the assay with CP268 and in the assay on CP269 was “inactive” each time. In addition, the Potency entry in the assay on CP286, in the assay on CP291, in the assay on CP297, in the assay on CP305, in the assay on CP315 and in the assay on CP325 was “inactive” throughout. Also, the Potency entry in the assay with CP329 and with CP335 was “inactive” in each case.
Regarding `CC(C)(S)[C@@H](N)C(=O)O`, the Potency result with CP237, in the assay with CP238, with CP247, in the assay on CP250, with CP252 and in the assay on CP256 was “inactive” each time. Also, the Potency result in the assay with CP260, in the assay on CP262, in the assay on CP265, with CP266, in the assay on CP268 and with CP269 was “inactive” each time. For the same compound, the Potency entry in the assay on CP286, with CP291, in the assay on CP297, in the assay with CP305, in the assay on CP315 and in the assay with CP325 was “inactive” each time. Moreover, the Potency result in the assay on CP329 and in the assay on CP335 was “inactive” throughout.
With `Nc1nc(Cl)nc2c1ncn2[C@H]1C[C@H](O)[C@@H](CO)O1`, the Potency entry with CP237, in the assay with CP238, with CP247, with CP250, with CP252 and with CP256 was “inactive” each time. The Potency entry in the assay on CP260, with CP265 and with CP286 was “inactive” in each case.
`CN(C)C(=O)COC(=O)Cc1ccc(OC(=O)c2ccc(N=C(N)N)cc2)cc1`: the Potency entry with CP237, in the assay with CP238, with CP247, in the assay with CP250, in the assay on CP252 and in the assay on CP256 was “inactive” throughout. For the same compound, the Potency result in the assay with CP260, in the assay with CP262, in the assay with CP265, with CP266, in the assay on CP268 and in the assay with CP269 was “inactive” each time. Further, the Potency result in the assay with CP286, in the assay on CP291, with CP297, in the assay on CP305, in the assay with CP315 and with CP325 was “inactive” in each case. For the same compound, the Potency entry in the assay on CP329 and with CP335 was “inactive” each time.
Take `CNC[C@@H](O)[C@@H](O)[C@H](O)[C@H](O)CO`: the Potency entry in the assay on CP237, in the assay with CP238, with CP247, in the assay on CP250, in the assay with CP252 and in the assay with CP256 was “inactive” throughout. Moreover, the Potency result with CP260, in the assay with CP262, with CP265, with CP268, in the assay on CP269 and with CP286 was “inactive” throughout. The Potency entry in the assay with CP291, in the assay on CP297, with CP305, in the assay on CP315, in the assay on CP329 and in the assay on CP335 was “inactive” in each case.
Take `C=C(c1ccc(C(=O)O)cc1)c1cc2c(cc1C)C(C)(C)CCC2(C)C`: the Potency entry in the assay on CP237, in the assay with CP238, in the assay with CP247, in the assay on CP250, in the assay on CP252 and in the assay on CP256 was “inactive” in each case. Besides, the Potency entry with CP262, with CP265, in the assay with CP266, in the assay on CP268, in the assay on CP269 and in the assay on CP291 was “inactive” each time. In addition, the Potency result with CP297, in the assay on CP305, in the assay with CP315, with CP325 and in the assay with CP329 was “inactive” in each case.
Regarding `C[C@]12CCC(=O)C=C1CC[C@@H]1[C@H]2[C@@H](O)C[C@@]2(C)[C@H]1CC[C@]2(O)C(=O)CO`, the Potency entry in the assay on CP237, with CP238, in the assay on CP247, in the assay with CP250, with CP252 and in the assay with CP256 was “inactive” throughout. Further, the Potency result with CP260, with CP262, in the assay on CP265, with CP266, with CP268 and with CP269 was “inactive” in each case. Further, the Potency entry in the assay on CP286, in the assay on CP291, in the assay on CP297, in the assay with CP305, in the assay with CP315 and in the assay with CP325 was “inactive” throughout. In addition, the Potency entry in the assay on CP329 and with CP335 was “inactive” throughout.
`Cc1cc(=O)c2c(O)c3c(O)cc(=O)c4c3c3c(cc(O)c1c23)C(C)(C)C=4O`: the Potency in the assay on CP237 is 1.41 µM (active); in the assay on CP238, 1 µM (active); in the assay with CP247 it was 1.78 µM (active); in the assay on CP250 it was 1.41 µM (active); in the assay on CP252, 1.26 µM (active); in the assay with CP256, 1.58 µM (active). Also, the Potency with CP260 is 1.58 µM (active); with CP265 it was 1.58 µM (active); in the assay on CP269, 2.69 µM (active); in the assay on CP286, 1.58 µM (active); with CP291, 2.69 µM (active); in the assay on CP305, 3.38 µM (active). Further, the Potency was 2.13 µM (active) with CP329 and 2.39 µM (active) in the assay with CP335.
Take `Nc1cc(C(Cl)=C(Cl)Cl)c(S(N)(=O)=O)cc1S(N)(=O)=O`: the Potency entry in the assay with CP237, in the assay with CP238, in the assay on CP247, in the assay on CP250, in the assay with CP252 and in the assay on CP256 was “inactive” each time. The Potency entry in the assay with CP260, in the assay on CP262, with CP265, in the assay with CP266, in the assay with CP268 and in the assay on CP269 was “inactive” each time. Further, the Potency result in the assay with CP286, in the assay on CP291, with CP297, in the assay on CP305, in the assay with CP315 and in the assay with CP325 was “inactive” each time. The Potency result with CP329 and in the assay on CP335 was “inactive” throughout.
As to `O=C(O)c1cccnc1Nc1cccc(C(F)(F)F)c1`, the Potency entry with CP237, with CP238, with CP247, with CP250, in the assay on CP252 and in the assay on CP256 was “inactive” throughout. Moreover, the Potency result with CP260, with CP262, with CP265, in the assay with CP266, in the assay with CP268 and with CP269 was “inactive” in each case. Further, the Potency result in the assay with CP286, with CP291, in the assay with CP297, in the assay on CP305, in the assay on CP315 and with CP325 was “inactive” in each case. In addition, the Potency entry in the assay on CP329 and in the assay with CP335 was “inactive” in each case.
As for `C[C@H](Cn1cnc2c(N)ncnc21)OCP(=O)(O)O`, the Potency entry in the assay with CP237, in the assay on CP238, with CP247, in the assay with CP250, in the assay with CP252 and with CP256 was “inactive” throughout. Besides, the Potency entry in the assay on CP262, in the assay on CP265, in the assay with CP266, in the assay with CP268, in the assay with CP269 and with CP286 was “inactive” each time. Also, the Potency result with CP291, with CP297, in the assay with CP305, in the assay on CP315, with CP325 and in the assay on CP329 was “inactive” throughout. Also, the Potency result with CP335 is “inactive”.
In the case of `O=C(CS(=O)Cc1ccco1)NCC=CCOc1cc(CN2CCCCC2)ccn1` (centres undefined), the Potency entry in the assay with CP237, with CP238, in the assay on CP247, in the assay with CP250, in the assay on CP252 and in the assay on CP260 was “inactive” each time. Also, the Potency result with CP262, in the assay with CP265, in the assay on CP266, in the assay on CP268, in the assay on CP269 and in the assay on CP286 was “inactive” throughout. The Potency result in the assay on CP291, with CP305, in the assay with CP315, in the assay with CP325, in the assay on CP329 and in the assay on CP335 was “inactive” throughout.
Turning to `Cc1cccc(C)c1OCC(=O)N[C@@H](Cc1ccccc1)[C@@H](O)C[C@H](Cc1ccccc1)NC(=O)[C@H](C(C)C)N1CCCNC1=O`, the Potency in the assay on CP237 is 2.82 µM (active); with CP238 it was 5.01 µM (active); with CP247, 7.08 µM (active); in the assay with CP250 it was 7.08 µM (active); with CP252, 4.47 µM (active); in the assay with CP256, 11.2 µM (active). In addition, the Potency is 3.98 µM (active) with CP260; 9.53 µM (active) in the assay on CP262; 5.01 µM (active) in the assay on CP265; 9.53 µM (active) in the assay on CP268; 6.75 µM (active) with CP269; 7.08 µM (active) in the assay on CP286. Moreover, the Potency in the assay with CP291 was 13.5 µM (active); in the assay with CP297, 4.26 µM (active); in the assay on CP305 it was 13.5 µM (active); with CP315, 6.75 µM (active); in the assay on CP325 it was 13.5 µM (active); with CP329 it was 12 µM (active). In the assay on CP335, the Potency was 4.78 µM (active).
